Laboratory results reported in PubChem BioAssay (NCI).
About 79,000 compounds went through this panel and 15% of them were active in at least one assay; those are over-represented in the sample as a whole. Values without a mark were called inactive. Calls of active or inactive are those of the source. Rule as the data show it: active = growth inhibition above about 70%; inactive = the rest.

Columns and labels:
[1] = NCI Yeast Anticancer Drug Screen. Data for the rad50 strain (AID 155);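 also: 0% = growth of vehicle-only cultures of the same strain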; settings: S. cerevisiae rad50 strain growth inhibition; at 50.0 µM; active compounds read high
Outline: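 Relative growth inhibition (compound vs vehicle) was measured in yeast with a defined repair-gene alteration.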

[2] = NCI Yeast Anticancer Drug Screen. Data for the mec2-1 strain (AID 157); settings: S. cerevisiae mec2-1 strain, at 50.0 µM, active compounds read high
Outline: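 Test agents were screened against the mec2-1 yeast strain, with defined DNA repair or cell cycle alteration. Growth was scored as inhibition against vehicle-only controls.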

[3] = NCI Yeast Anticancer Drug Screen. Data for the sgs1 mgt1 strain (AID 161);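 also: 0% = growth of cultures given vehicle only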; settings: S. cerevisiae sgs1 mgt1 strain, at 50.0 µM, active compounds read high
Outline: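 Mutant yeast exposed to compound; growth scored against vehicle-only wells.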

[4] = NCI Yeast Anticancer Drug Screen. Data for the cln2 rad14 strain (AID 165);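 also: 0% = growth equal to vehicle treated cultures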; settings: S. cerevisiae cln2 rad14 strain, at 50.0 µM, active compounds read high
Outline: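 Growth of compound-exposed yeast (cln2 rad14 genotype) measured and expressed as inhibition relative to vehicle.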

[5] = NCI Yeast Anticancer Drug Screen. Data for the bub3 strain (AID 167); settings: S. cerevisiae bub3 mutant strain, at 50.0 µM, active compounds read high
Outline: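 Screening used yeast with an engineered genetic alteration affecting cell cycle control. Compound-exposed cultures were compared with vehicle cultures, and reduced growth was taken as inhibition.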

[6] = NCI Yeast Anticancer Drug Screen. Data for the mlh1 rad18 strain (AID 175); settings: S. cerevisiae mlh1 rad18 strain growth inhibition; at 50.0 µM; active compounds read high
Outline: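 In this whole-cell yeast screen, a strain with altered DNA damage repair is challenged with compound, and its growth is measured against matched vehicle-treated controls.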

Row | Compound | growth inhibition [1] | growth inhibition [2] | growth inhibition [3] | growth inhibition [4] | growth inhibition [5] | growth inhibition [6]
1 | Cc1sc2ccnc(C)c2c1S(=O)(=O)O | 5.3% | 9.95% | -9.95% | -3.5% | 15.2% | -12.4%
2 | CCC(=N\NC(N)=S)/C(C)=N/O | -2.35% | 6.3% | 19.4% | 15.2% | 14.3% | 16.3%
3 | COC(=O)CCCC(Sc1ccccc1)C(=O)OC (stereo not drawn) | 3.7% | 0.6% | 15.7% | -7.4% | 7.85% | 6.75%
4 | COC(=O)CC1C(=O)OC23CCC1C2(C)CCC1C3CCC2CC(OC(C)=O)CCC21C (stereo not drawn) | 87.4% (active) | 89.3% (active) | 90.5% (active) | 82% (active) | 87.5% (active) | 87.9% (active)
5 | Cn1ncc2c(NCCc3ccccc3)nc(Cl)nc21 | 19.8% | -18.3% | 5.15% | 11.2% | 8.1% | 30.2%
6 | COC(=O)C(C(Br)C(=O)c1ccccc1)C(c1ccccc1)[N+](=O)[O-] (stereo not drawn) | 68.7% | 85.3% (active) | 54.1% | 2.3% | 85.9% (active) | 94.5% (active)
7 | CCOC(=O)Oc1ccc(C(=O)Oc2cc(Cl)c(Cl)cc2Cl)cc1OC | 3.9% | 4.7% | 3.25% | 18% | -13.9% | 7%
8 | CN(C)C(=O)C1C2CCC(C3CC32)C1C(=O)N(C)C (stereo not drawn) | 22.9% | 11.8% | 37.2% | 24.4% | 24.6% | 23.4%
9 | O=C(CCc1ccccc1C(=O)O)c1ccccc1O | 0.7% | -9.55% | -3.35% | 17.2% | 5.5% | -7.6%
10 | O=C(O)CC(c1ccccc1)C(CC(=O)O)c1ccccc1.[NH-]C1CCCCC1[NH-].[Pt+2] (stereo not drawn) | 37.2% | 7.8% | -49.9% | -5.55% | -36.9% | -5.6%
11 | C=C(C(C)C)C1CC1 | 0.25% | -18.2% | -4.25% | 3.5% | -2.6% | -11.8%
12 | CCC(C)(C)C(O)c1ccc2c(c1)OCO2 (stereo not drawn) | -0.2% | -13.2% | 4.1% | -7.65% | 1.3% | -28.5%
13 | Cc1ccccc1N=Cc1ccccc1[N+](=O)[O-] | 17.1% | 9.65% | -1.1% | -22.2% | -0.6% | 8.1%
14 | CCCCN(C)CC(C)O (stereo not drawn) | -10.7% | -12.2% | -13.8% | -24.3% | 4.85% | -22.2%
15 | COc1ccc(-c2cc(=O)cc(C(N)=O)o2)cc1 | -1.1% | -1% | 4.6% | -13.8% | 11.2% | 17.2%
16 | CCCC(O)CN (stereo not drawn) | -5.65% | 18.2% | -12.7% | 9.4% | -0.85% | 24.9%
17 | Nc1nc(SCCc2ccccc2)c2[nH]cnc2n1 | -2.35% | -4.35% | -42.6% | -16.6% | -20.4% | 7%
18 | CCc1cccc(CC)c1NC(=O)CC1SC(N)=NC1=O (stereo not drawn) | -4.45% | -19.2% | -1.95% | 9.8% | 15.7% | -24.9%
19 | COc1cc(Br)c(C=Nc2cccc3cc(OC)c(OC)cc23)cc1OC | -0.9% | -14.3% | -9.9% | 20.4% | -27.1% | -15.9%
20 | Nc1ccc2ccccc2c1C(=O)c1ccccc1 | 0.95% | -1.55% | -15.2% | 37.1% | -23.6% | -5.75%
21 | CC(C(O)c1ccccn1)[N+](=O)[O-] (stereo not drawn) | -11.4% | 1.55% | -7.1% | -21.1% | -10.7% | -3.4%
22 | CC/C(C)=N\NC(N)=O | 6.85% | 6.7% | -29.7% | -16.1% | 0.1% | 6.9%

Row | Compound | growth inhibition [1] | growth inhibition [2] | growth inhibition [3] | growth inhibition [4] | growth inhibition [5] | growth inhibition [6]
23 | COC(=O)COc1ccc(Cl)cc1C(=O)O | 23.5% | 6.1% | 9.8% | -11.8% | 27.5% | 17.1%
24 | O=CNc1ccccc1O | -2.55% | -17.5% | -25% | 19.9% | -14.3% | 14.9%
25 | Cc1nc2nn[nH]n2c(=O)c1CCO | 13.2% | 0.15% | 16.2% | 14.2% | -6.95% | -51.6%
26 | NNC(=O)c1ccccc1Cl | -11.2% | -21.1% | -11.9% | 0.4% | -3.8% | -25.9%
27 | O=C1CCc2ccccc2-c2ccccc21 | 17.9% | 5% | -12.1% | -32% | -5.3% | 5.4%
28 | COC(CCl)OC | 3.75% | -18.6% | 15.8% | 10.3% | -9.7% | 2.6%
29 | Cc1ccccc1C(=O)NNC(=O)c1cccc2ccccc12 | 27.6% | -24.9% | 7.9% | 3.65% | 0.45% | 6.95%
30 | CC1(c2ccco2)CCC(=O)CC1=O (stereo not drawn) | 4.2% | 4.25% | 4.1% | 11.2% | -12.9% | 1.1%
31 | NC(CCCO)C(=O)O (stereo not drawn) | -21.1% | -6.7% | -24.1% | 8.6% | -26.6% | -26.1%
32 | CCOc1ccc(NC(=O)c2ccccc2O)cc1 | 26.9% | 14% | 17.7% | -9.05% | 17.3% | 43.3%
33 | O=C(O)CCCCCCCCCCCc1ccccc1 | -30.8% | -16.8% | -19.3% | -13.2% | 5.55% | -38.5%
34 | O=c1[nH]c(=O)c2ncn(-c3ccc(Cl)cc3)c2[nH]1 | -7.35% | -20.9% | 7.1% | -37.5% | -24.4% | -8.3%
35 | CCOC(=O)c1cn(CC)c2c(ccc3cnccc32)c1=O | -3.55% | -18.4% | -18.4% | 29.6% | -11% | 10.2%
36 | CC1(C)OC2COC(CNCC3OCC4OC(C)(C)OC34)C2O1 (stereo not drawn) | 3% | -14.4% | -6.75% | -22.3% | -14.8% | 4.55%
37 | O=C(c1ccc2ccccc2c1)C(Cl)C(Cl)c1ccccc1 (stereo not drawn) | -13.2% | 10.8% | -1.55% | -15.8% | 53.1% | -6.15%
38 | O=C(Nc1nc2ncn(CCI)c2c(=O)[nH]1)c1ccccc1 | -8.3% | 6.55% | 6.1% | -1.4% | 6.7% | -14.3%
39 | COc1ccc2cc3n(c2c1)CCc1cc(OC)c(OC)cc1-3 | 13.6% | -10.8% | 5.9% | 23.9% | 3% | 14.2%
40 | C=CC1(c2ccc(Cl)c(Cl)c2)OCCO1 | -11.3% | 15.8% | 15% | -6.5% | 9.55% | 25.4%
41 | O=[N+]([O-])c1ccc2c(c1)Sc1ccccc1N2CCCCCl | -24% | -15.8% | -49.2% | -7.25% | -1.8% | -23.2%
42 | c1ccc(B2OC(c3ccccc3)=C(c3ccccc3)O2)cc1 | 1.45% | -0.25% | 17.9% | 11.8% | -0.45% | 13.3%
43 | COC(=O)CN(C(=O)c1ccc(OC(C)=O)cc1)c1ccccc1 | 4.25% | 23.3% | -6.7% | 9.1% | 3.45% | -28.1%
